Among the data in PubChem BioAssay are differential viability (reversal) and viability values, retold here.

Calls of active or inactive are those of the source.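 How the source made its calls: active means viability loss from added drug above about 55%, and viability with drug at most 40%, in both replicates (limit read from the data, passing the limit was not always enough); inconclusive means both conditions met in only one replicate; inactive means neither replicate meets both conditions.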

One test is described as follows: reversal of MRP1-mediated doxorubicin resistance, pilot screen, H69AR cells, doxorubicin co-treatment (AID 601). The note with it: H69AR cells + 2 uM doxorubicin, CellTiter-Glo, 72 h; at 10 µM; stronger effect = higher value.
`COc1ccc(C(=O)NCc2nnc(SC)n2C2CCCCC2)cc1`: the differential viability (reversal) is 9.5% (inactive).
Consider `Oc1ccc(Cl)cc1-c1cc(-c2ccccc2)n[nH]1`, for which the differential viability (reversal) was -7.55% (inactive).
With `O=C(CCCn1c(=O)c2sccc2n(Cc2cc(=O)n3ccccc3n2)c1=O)NCc1ccco1`, the differential viability (reversal) is -2.97% (inactive).
Regarding `COC(=O)c1cn(NC(=O)C2CCCO2)c(=O)c2ccccc12` (stereo not given), the differential viability (reversal) is 4.83% (inactive).
`CCN(CC)CCCNC(=O)c1cn(C)c2ccc(S(=O)(=O)N(C)C)cc2c1=O`: the differential viability (reversal) was 2.72% (inactive).
Turning to `Cc1nnc(SCCn2c(N3CCC(Cc4ccccc4)CC3)nc3c2c(=O)[nH]c(=O)n3C)s1`, the differential viability (reversal) is 8.24% (inactive).
Same read-out and setting: as for `O=C(C(Cc1ccccc1)n1cccc1)N1CCCCCC1` (stereo not given), the figure is 11.2% (inactive); as for `O=C(Cn1nc(Cc2ccncc2)c2ccccc2c1=O)N1CCN(C(=O)c2ccco2)CC1`, -8.19% (inactive); as for `COc1ccc(-c2nc(CS(=O)CC(=O)NCc3ccccn3)c(C)o2)cc1` (stereo not given), 8.14% (inactive).
As to `CCn1c(SCC(=O)Nc2ccc(Cl)cc2)nnc1C1CC1`, the differential viability (reversal) is 11.1% (inactive).
For `CCOC(=O)CN(C(=O)c1ccccc1)c1ccccc1C`, the differential viability (reversal) was 15.2% (inactive).
On to `COC(=O)Cc1cc(=O)[nH]c(Nc2nc3ccccc3o2)n1`, for which the differential viability (reversal) was 8.41% (inactive).
On to `COc1ccc(C2CC(c3cccc(C)c3)n3ncnc3N2)cc1` (stereo not given), for which the differential viability (reversal) was -5.74% (inactive).
Take `CC1CCCCN1CCNC(=O)C1CCN(S(=O)(=O)c2cccc3cccnc23)CC1` (stereo not given): the differential viability (reversal) is 4.43% (inactive).
As for `CCCCSc1nc(CCC)cc(=O)[nH]1`, the differential viability (reversal) is -0.345% (inactive).
Regarding `CC1(C)CC(=O)C2=C(C1)NC(=O)CC2c1ccc(N(CCC#N)CCC#N)cc1` (stereo not given), the differential viability (reversal) is 23.6% (inactive).
Turning to `Cc1cccc(OCC(=O)N2CCN(C(=O)Cc3ccccc3)CC2)c1`, the differential viability (reversal) was -0.125% (inactive).
Same read-out and setting: as for `O=C1CC(c2cccnc2)c2cc3c(cc2N1)OCO3` (stereo not given), the figure is 18.4% (inactive).
With `CCc1nn(CC(=O)NCCCN2CCc3ccccc3C2)c(=O)c2cc3sccc3n12`, the differential viability (reversal) was -3.23% (inactive).
On the same count and under the same terms, the value for `Cc1ccc(-c2nc3cc(NC(=O)C(C)C)ccc3o2)cc1` was -1.22% (inactive).
As for `CC(CC(=O)NC1CCSC1=O)c1ccccc1` (stereo not given), the differential viability (reversal) is 1.77% (inactive).
Take `COc1ccc(C2CC(c3ccc(OC)cc3)n3nc(N)nc3N2)cc1` (stereo not given): the differential viability (reversal) was -2.91% (inactive).
Still for that read-out and setting: the value for `COC(=O)COc1cccc(NC(=O)COc2ccccc2)c1` was 3.21% (inactive); that for `COc1ccc(OCCSc2nc3ccccc3n2CC(=O)O)cc1` was 2.5% (inactive).
On the same count and under the same terms, as for `Cc1cccnc1-n1c(CCN2C(=O)c3ccccc3C2=O)nc2ccccc2c1=O`, the figure is 4.03% (inactive); as for `CC(=O)N(c1ccc(Br)cc1)C1C=CS(=O)(=O)C1` (stereo not given), 4.71% (inactive).
With `Cc1ccccc1Cn1cc(/C=N/n2cnnc2)c2ccccc21`, the differential viability (reversal) was 13.3% (inactive).
Regarding `CCOC(=O)N1CCN(c2cc(=O)n(-c3ccccc3Cl)c(=O)[nH]2)CC1`, the differential viability (reversal) was -3.22% (inactive).
As for `CCCCN(C)Cc1c(O)ccc2c(-c3ccccc3)cc(=O)oc12`, the differential viability (reversal) was 8.13% (inactive).
For the compound `CCCCn1c(CN2CCN(c3ccc(F)cc3)CC2)nc2c1c(=O)n(C)c(=O)n2C`, the differential viability (reversal) is -3.86% (inactive).
With `CCn1c(SCC(=O)Nc2cccc(C)c2)nc2c(c1=O)SC(C)C2` (stereo not given), the differential viability (reversal) was 3.39% (inactive).
For the compound `COc1cccc(C2CC(c3ccc(C)cc3)n3nc(N)nc3N2)c1` (stereo not given), the differential viability (reversal) is -7.23% (inactive).
With `Cc1cc(C)cc(N(CC(=O)Nc2cccc(C)n2)S(=O)(=O)c2c(C)noc2C)c1`, the differential viability (reversal) is 11.8% (inactive).
Turning to `Cc1noc(C)c1S(=O)(=O)N1CCN(Cc2ccc3c(c2)OCO3)CC1`, the differential viability (reversal) is 9.66% (inactive).
With `Cn1c(C(=O)NCCCN2CCCCCC2)cc2c(=O)n(C)c3ccccc3c21`, the differential viability (reversal) was 12% (inactive).
Turning to `CS(=O)(=O)N(Cc1ccco1)CC(O)Cn1c2ccccc2c2ccccc21` (stereo not given), the differential viability (reversal) was -2.92% (inactive).
For `CC(=O)Nc1ccc(S(=O)(=O)Nc2nc3c(s2)CCCC3)cc1`, the differential viability (reversal) was 11.5% (inactive).
As for `CCOC(=O)C(CC)Sc1ncnc2nc[nH]c12` (stereo not given), the differential viability (reversal) is 13% (inactive).
With `COc1cc2c(cc1OC)-c1nnc(C)n1C1(CCCC1)C2`, the differential viability (reversal) is 0.73% (inactive).
Consider `Nc1nc2n(n1)C(c1cccc(Br)c1)CC(c1ccccc1)N2` (stereo not given), for which the differential viability (reversal) was -9.83% (inactive).

The same test, now with this note: H69AR cells + 2 uM doxorubicin, CellTiter-Glo, 72 h; measured here: viability with 2 uM doxorubicin; at 10 µM; stronger effect = lower value.
As to `COc1ccc(C(=O)NCc2nnc(SC)n2C2CCCCC2)cc1`, the viability turned out to be 82.5%.
In the case of `Oc1ccc(Cl)cc1-c1cc(-c2ccccc2)n[nH]1`, the viability came out at 13.9%.
For the compound `O=C(CCCn1c(=O)c2sccc2n(Cc2cc(=O)n3ccccc3n2)c1=O)NCc1ccco1`, the viability amounted to 80%.
For the compound `COC(=O)c1cn(NC(=O)C2CCCO2)c(=O)c2ccccc12` (stereo not given), the viability came out at 91.8%.
With `CCN(CC)CCCNC(=O)c1cn(C)c2ccc(S(=O)(=O)N(C)C)cc2c1=O`, the viability turned out to be 96.7%.
In the case of `Cc1nnc(SCCn2c(N3CCC(Cc4ccccc4)CC3)nc3c2c(=O)[nH]c(=O)n3C)s1`, the viability was 71.1%.
With `O=C(C(Cc1ccccc1)n1cccc1)N1CCCCCC1` (stereo not given), the viability turned out to be 84.4%.
`O=C(Cn1nc(Cc2ccncc2)c2ccccc2c1=O)N1CCN(C(=O)c2ccco2)CC1`: the viability is 94.2%.
In the case of `COc1ccc(-c2nc(CS(=O)CC(=O)NCc3ccccn3)c(C)o2)cc1` (stereo not given), the viability came to 84.8%.
On the same count and under the same terms, the value for `CCn1c(SCC(=O)Nc2ccc(Cl)cc2)nnc1C1CC1` was 63.7%; that for `CCOC(=O)CN(C(=O)c1ccccc1)c1ccccc1C` was 94%.
In the case of `COC(=O)Cc1cc(=O)[nH]c(Nc2nc3ccccc3o2)n1`, the viability was 69.8%.
Consider `COc1ccc(C2CC(c3cccc(C)c3)n3ncnc3N2)cc1` (stereo not given), for which the viability came out at 97.2%.
On the same count and under the same terms, as for `CC1CCCCN1CCNC(=O)C1CCN(S(=O)(=O)c2cccc3cccnc23)CC1` (stereo not given), the figure is 95.8%; as for `CCCCSc1nc(CCC)cc(=O)[nH]1`, 88.5%.
In the case of `CC1(C)CC(=O)C2=C(C1)NC(=O)CC2c1ccc(N(CCC#N)CCC#N)cc1` (stereo not given), the viability was 86.6%.
`Cc1cccc(OCC(=O)N2CCN(C(=O)Cc3ccccc3)CC2)c1`: the viability was 97.5%.
The same measure, in the same setting: the value for `O=C1CC(c2cccnc2)c2cc3c(cc2N1)OCO3` (stereo not given) was 85.7%.
As to `CCc1nn(CC(=O)NCCCN2CCc3ccccc3C2)c(=O)c2cc3sccc3n12`, the viability is 80.8%.
`Cc1ccc(-c2nc3cc(NC(=O)C(C)C)ccc3o2)cc1`: the viability amounted to 83.6%.
For `CC(CC(=O)NC1CCSC1=O)c1ccccc1` (stereo not given), the viability stood at 111%.
As to `COc1ccc(C2CC(c3ccc(OC)cc3)n3nc(N)nc3N2)cc1` (stereo not given), the viability was 85.1%.
Regarding `COC(=O)COc1cccc(NC(=O)COc2ccccc2)c1`, the viability came to 93.2%.
Turning to `COc1ccc(OCCSc2nc3ccccc3n2CC(=O)O)cc1`, the viability came out at 95.3%.
Regarding `Cc1cccnc1-n1c(CCN2C(=O)c3ccccc3C2=O)nc2ccccc2c1=O`, the viability was found to be 91.1%.
For the compound `CC(=O)N(c1ccc(Br)cc1)C1C=CS(=O)(=O)C1` (stereo not given), the viability was 84.1%.
In the case of `Cc1ccccc1Cn1cc(/C=N/n2cnnc2)c2ccccc21`, the viability worked out at 82%.
As for `CCOC(=O)N1CCN(c2cc(=O)n(-c3ccccc3Cl)c(=O)[nH]2)CC1`, the viability stood at 90.1%.
As to `CCCCN(C)Cc1c(O)ccc2c(-c3ccccc3)cc(=O)oc12`, the viability stood at 88.6%.
For `CCCCn1c(CN2CCN(c3ccc(F)cc3)CC2)nc2c1c(=O)n(C)c(=O)n2C`, the viability was 99.3%.
`CCn1c(SCC(=O)Nc2cccc(C)c2)nc2c(c1=O)SC(C)C2` (stereo not given): the viability came out at 73.3%.
Consider `COc1cccc(C2CC(c3ccc(C)cc3)n3nc(N)nc3N2)c1` (stereo not given), for which the viability is 105%.
On to `Cc1cc(C)cc(N(CC(=O)Nc2cccc(C)n2)S(=O)(=O)c2c(C)noc2C)c1`, for which the viability worked out at 73.8%.
Consider `Cc1noc(C)c1S(=O)(=O)N1CCN(Cc2ccc3c(c2)OCO3)CC1`, for which the viability amounted to 85.7%.
Consider `Cn1c(C(=O)NCCCN2CCCCCC2)cc2c(=O)n(C)c3ccccc3c21`, for which the viability was 75.1%.
Take `CS(=O)(=O)N(Cc1ccco1)CC(O)Cn1c2ccccc2c2ccccc21` (stereo not given): the viability is 83.4%.
Consider `CC(=O)Nc1ccc(S(=O)(=O)Nc2nc3c(s2)CCCC3)cc1`, for which the viability came out at 88%.
For the compound `CCOC(=O)C(CC)Sc1ncnc2nc[nH]c12` (stereo not given), the viability is 88.2%.
Regarding `COc1cc2c(cc1OC)-c1nnc(C)n1C1(CCCC1)C2`, the viability is 98.3%.
Still for that read-out and setting: as for `Nc1nc2n(n1)C(c1cccc(Br)c1)CC(c1ccccc1)N2` (stereo not given), the figure is 98.7%.

As usually defined, the viability is a read-out of living cells in per cent, often relative to untreated cells.
